Experimental data taken from PubChem BioAssay AID1159580 (chemical genetic matrix, 2015).
Hit rate of the full screen: of about 5,500 compounds, about 2,000 (36%) were called active. About 18% were inconclusive and are not listed. Cut-off read from the data, not from the text of the source: active = normalized growth mostly below about 0.91 (no sharp cut-off); inconclusive = no clear call, values can overlap the other calls; inactive = mostly above about 0.92. The list shows a part of the results.

Assay: chemical genetic growth profiling, strain panel (AID 1159580);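 note: tested at 20 µM; growth read once vehicle control cultures reached saturation at 30 °C; 1 = growth at the plate median or of vehicle wells; lower values mean less growth of the strain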
Conditions: growth OD

Measured: normalized growth

CC(C)(C)c1cc(C(C)(C)C)n(-c2ccc(N=Cc3cc(Br)cc(Br)c3O)cc2)n1
active: S. cerevisiae deletion strains, locus YAL013W, strain DEP1, stronger effect = lower value 0.157 | S. cerevisiae deletion strains, locus YBR229C, strain ROT2, stronger effect = lower value 0.204 | S. cerevisiae deletion strains, locus YCL061C, strain MRC1, stronger effect = lower value 0.194 | S. cerevisiae deletion strains, locus YDL101C, strain DUN1, stronger effect = lower value 0.193 | S. cerevisiae deletion strains, locus YDR150W, strain NUM1, stronger effect = lower value 0.355 | S. cerevisiae deletion strains, locus YEL061C, strain CIN8, stronger effect = lower value 0.152 | S. cerevisiae deletion strains, locus YGR078C, strain PAC10, stronger effect = lower value 0.0895 | S. cerevisiae deletion strains, locus YHR030C, strain SLT2, stronger effect = lower value 0.103 | S. cerevisiae deletion strains, locus YHR087W, strain rtc3, stronger effect = lower value 0.101 | S. cerevisiae deletion strains, locus YJR043C, strain POL32, stronger effect = lower value 0.357 | S. cerevisiae deletion strains, locus YJR075W, strain HOC1, stronger effect = lower value 0.119 | S. cerevisiae deletion strains, locus YKL190W, strain CNB1, stronger effect = lower value 0.187 | S. cerevisiae deletion strains, locus YLR039C, strain RIC1, stronger effect = lower value 0.074 | S. cerevisiae deletion strains, locus YLR058C, strain SHM2 (second series), stronger effect = lower value 0.318 | S. cerevisiae deletion strains, locus YLR085C, strain ARP6, stronger effect = lower value 0.12 | S. cerevisiae deletion strains, locus YLR262C, strain YPT6, stronger effect = lower value 0.0868 | S. cerevisiae deletion strains, locus YML094W, strain GIM5, stronger effect = lower value 0.209 | S. cerevisiae deletion strains, locus YMR219W, strain ESC1, stronger effect = lower value 0.219 | S. cerevisiae deletion strains, locus YMR263W, strain SAP30, stronger effect = lower value 0.163 | S. cerevisiae deletion strains, locus YNL153C, strain GIM3, stronger effect = lower value 0.267 | S. cerevisiae deletion strains, locus YNL298W, strain CLA4 (second series), stronger effect = lower value 0.174 | S. cerevisiae deletion strains, locus YNL322C, strain KRE1, stronger effect = lower value 0.679 | S. cerevisiae deletion strains, locus YNR030W, strain Alg12, stronger effect = lower value 0.468 | S. cerevisiae deletion strains, locus YPL055C, strain LGE1, stronger effect = lower value 0.172 | S. cerevisiae deletion strains, locus YPL241C, strain CIN2, stronger effect = lower value 0.64 | S. cerevisiae deletion strains, locus YPR135W, strain CTF4, stronger effect = lower value 0.276 | S. cerevisiae strains, strain wild type, stronger effect = lower value 0.141
